Data: PubChem BioAssay

Test: MRP1 drug-resistance reversers in H69AR cells – cell-based, doxorubicin co-treatment, pilot screen (AID 601)
Details: H69AR cells + 2 uM doxorubicin, CellTiter-Glo, 72 h; measured here: viability with 2 uM doxorubicin; at 10 µM; stronger effect = lower value

Point of comparison: `CCCC(=O)Nc1ccc(NC(=O)c2ccccc2OC)cn1`, viability 86.9%. Against it:
- Cc1ccc(-c2nc(N)n(C(=O)c3cccnc3)n2)cc1 — lower, 85.7%
- COc1ccccc1N1CCN(C(=O)c2ccc3nc(-c4ccco4)c(-c4ccco4)nc3c2)CC1 — lower, 77.6%
- Cc1ccc(OCC(=O)N2CCN(C(=O)CCC3CCCC3)CC2)cc1 — higher, 100%
- O=c1c2[nH]c3cccc(Cl)c3c2ncn1CCN1CCCCC1 — higher, 88.6%
- O=C(CS(=O)(=O)c1cn(Cc2ccc(Cl)cc2)c2ccccc12)N1CCOCC1 — higher, 88.6%
- CC(C)CCNC(=O)C(c1ccco1)N(CC1CCCO1)C(=O)Cn1nnc2ccccc21 (stereo not given) — higher, 92.8%
- Cn1cnnc1Sc1nc2c(c(=O)n(C)c(=O)n2C)n1C — higher, 96.5%
- CC(CCc1ccccc1)NC(=O)c1ccc(Br)o1 (stereo not given) — lower, 84%
- O=C1CC(c2ccsc2)c2cc3c(cc2N1)OCCO3 (stereo not given) — lower, 60.2%
- Nc1nonc1-n1nnc(C(=O)c2ccccc2)c1-c1ccccc1 — higher, 91.4%
- C#CC1(O)CC(C)N(C)C(C)C1 (stereo not given) — lower, 78.3%
- Cc1ccc(S(=O)(=O)CCC(=O)Nc2ccc3c(c2)OCO3)cc1 — higher, 92.1%
- Cc1ccc(C)c2[nH]c(=O)c(CCNC(=O)c3ccc(Br)o3)cc12 — lower, 83.4%
- O=c1c2ccccc2nc(SCc2cn3ccsc3n2)n1-c1ccc(F)cc1 — higher, 115%
- Cn1c(SCC(=O)c2ccc(-c3ccccc3)cc2)nnc1-c1ccco1 — higher, 91.1%
- O=C(NCCSCc1ccco1)Nc1cccc(Cl)c1 — lower, 84.2%
- Cn1nnc2c(sc3nc(N4CCOCC4)c4c(c32)CCCC4)c1=O — higher, 89.3%
- CCOc1cc(NC(=O)c2ccco2)c(OCC)cc1NC(=O)COc1ccccc1C — lower, 12.4%
- CCOc1ccc(OCC)c2sc(C)nc12 — higher, 87.1%
- COC(=O)c1[nH]c2ccccc2c1NS(=O)(=O)c1ccc(OC)cc1OC — higher, 99.4%
- CC(NC(=O)c1ccco1)c1ccc2c(c1)OCCO2 (stereo not given) — higher, 87.1%
- CCC(C)NC(=O)CSC1=Nc2ccccc2C2=NC(CC(=O)NCc3ccccc3)C(=O)N12 (stereo not given) — higher, 94.2%
- Cc1nnc(N(C)C(=O)c2cccnc2)s1 — higher, 87.5%
- COc1ccc(N2C(=O)C3CCCN3C2c2ccc(F)cc2)cc1Cl (stereo not given) — higher, 88.7%
- CCCn1c(SCC(=O)Nc2nnc(-c3ccccc3)s2)nnc1-c1ccccn1 — higher, 96.8%
- CN(C1CCCCC1)S(=O)(=O)c1ccc(S(=O)(=O)N2CCCC2)cc1 — higher, 97.7%
- O=C(CN1CCN(C2CCCCC2)CC1)Nc1ccccc1-c1ccccc1 — lower, 76.7%
- COc1cccc(-n2nnc3c(=O)n(Cc4cccc(F)c4)cnc32)c1 — higher, 94.6%
- Cc1ccc(-n2c(SCC3CCCCO3)nnc2-c2ccco2)cc1 (stereo not given) — lower, 75.9%
- Cc1ccc(-n2nnnc2SCC(=O)N2CCc3ccccc3C2)cc1 — higher, 90.8%
- CCOC(=O)c1cccc(NC(=O)C2CCN(S(=O)(=O)c3cccs3)CC2)c1 — lower, 72.9%
- CCn1c(CSc2ncccn2)nnc1SCC(=O)N1c2ccccc2CC1C (stereo not given) — lower, 84.3%
- Cc1cc(C(=O)Nc2sc3c(c2C#N)CCCCC3)cs1 — lower, 81.7%
- CCN(CC)c1ccc2c(C)c(-c3ccc(N)cc3)c(=O)oc2c1 — lower, 71.6%
- N#CC(C(=O)Nc1ccc(Cl)c(Cl)c1)=C1Nc2ccccc2N1 — lower, 24.3%
- CCn1nnnc1SCC(=O)N1CCOCC1 — lower, 86.3%
- CCN(CC(=O)NCc1cccs1)C(=O)c1cc(S(=O)(=O)N2CCOCC2)ccc1C — higher, 88.3%
- O=C(Nc1ccc2c(c1)OCO2)c1ccc(Br)c(S(=O)(=O)N2CCCC2)c1 — higher, 92.2%
- COc1ccc(CNS(=O)(=O)c2ccc3oc(C(=O)O)c(C)c3c2)cc1 — higher, 91.6%
